Rows were chosen to be rich in hits. Some 22% of all compounds tested hit in one or more screens of this group.
LmPK inhibitor – inhibitors of Leishmania mexicana pyruvate kinase; Q27686; purified LmPK, Kinase-Glo ATP luminescence, 1 h; Potency, µM (doses to about 57.5 µM), without a hit: at the top dose activity change, negative = inhibition, actives largely listed as inhibitors; hit rate 0.37% among 290,000; also: potency is read from the fitted curve at half-maximal effect; % is scaled to controls: 0 for no effect and ±100 for the full control effect
Target sequence (Q27686 whole entry, looked up): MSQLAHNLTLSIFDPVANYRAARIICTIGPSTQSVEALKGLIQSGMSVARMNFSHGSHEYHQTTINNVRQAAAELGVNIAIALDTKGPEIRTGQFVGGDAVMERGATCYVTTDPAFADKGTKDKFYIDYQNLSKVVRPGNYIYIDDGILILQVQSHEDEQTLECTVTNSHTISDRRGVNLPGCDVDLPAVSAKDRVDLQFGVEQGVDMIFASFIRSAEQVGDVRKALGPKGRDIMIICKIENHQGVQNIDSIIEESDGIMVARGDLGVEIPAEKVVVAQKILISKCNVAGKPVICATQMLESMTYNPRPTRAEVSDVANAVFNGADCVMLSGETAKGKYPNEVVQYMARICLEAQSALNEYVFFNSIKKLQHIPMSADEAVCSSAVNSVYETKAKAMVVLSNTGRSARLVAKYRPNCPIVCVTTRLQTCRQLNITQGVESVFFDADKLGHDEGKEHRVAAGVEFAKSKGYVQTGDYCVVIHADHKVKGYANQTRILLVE
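Screened at intermediate enzyme activity to detect both inhibitors and activators: LmPK at 0.1 nM, with a 0.5 nM enzyme column as activation reference. PEP 0.5 mM, ADP 0.1 mM; ATP detected by luminescence after 1 h.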
Pf growth 96h – P. falciparum growth inhibition at 96 hour, primary screen for plastid delayed-death inhibitors | hit rate 6.9% among 320,000 | Potency, µM (top dose mostly 28.7 µM), without a hit: at the highest dose activity change, negative = inhibition, most hits filed as inhibitors | P. falciparum luciferase reporter growth, 96 h | AID 504834; also: potency is read from the fitted curve at half-maximal effect; % is scaled to controls: 0 for no effect and ±100 for the full control effect
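Delayed-death screen, second-generation endpoint: infected erythrocytes, 2% hematocrit, 0.05% parasitemia final; 96 hours at 37 C, 5% CO2; luciferase detection reagent; luminescence decrease equals reduced growth.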
Shiga toxin inh – blocks Shiga toxin action in Vero cells. Vero cells, Shiga toxin protein synthesis inhibition reporter. inhibition, % at 38.7 µM. hit rate 9.2% among 290,000; in the data active = inhibition mostly above about 28%, no sharp cut-off; inactive = mostly below about 43%; also: 0% is about no effect
Pf growth 48h – inhibits P. falciparum growth in the first generation, 48 h; P. falciparum luciferase growth in erythrocytes, 48 h; Potency, µM (series often up to 28.7 µM), for inactives: at the highest dose activity change, negative = inhibition, hits mostly inhibitors; hit rate 5.9% among 310,000; also: potency is read from the fitted curve at half-maximal effect; % is scaled to controls: 0 for no effect and ±100 for the full control effect
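Parasite viability was followed by luminescence of a genomically integrated firefly luciferase. Cultures held 0.1% parasitemia at 2% hematocrit (final), incubated under 5% CO2 at 37 C.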
Cycloheximide cs – counter-screen hit for Shiga toxin inhibitors, cycloheximide. hit rate 12% among 300,000. cell reporter, cycloheximide protein synthesis inhibition counterscreen. AID 2314. max response, %; in the data active = max response mostly above about 13%, no sharp cut-off; inactive = mostly below about 14%; also: read at 38.3 µM for the half of the compounds with a filed dose; 0% is about no effect
Active calls of the source: *; ? = inconclusive; / = no result given; + = active, no number; [ ] = remark or other dose. Unless noted, calls follow the shape of the dose curve; as a rule, active = well fitted inhibition curve with a large enough effect; inconclusive = small, poorly fitted or top-dose-only effect, or another doubt; inactive = no such curve, though single readings can be large or run the other way.

SMILES	LmPK inhibitor	Pf growth 96h	Shiga toxin inh	Pf growth 48h	Cycloheximide cs
O=C(NCCNCc1ccccn1)c1ccco1	0.7%	?	1.7	-0.9%	-4.1
O=C(Nc1ccc([N+](=O)[O-])cc1)Nc1nc(-c2ccc(Cl)s2)cs1	0.9%	?	20.0	1.85µM*	2.6
CCOC(=O)N1CCN(c2c(NCc3ccccc3Cl)c(=O)c2=O)CC1	-1.1%	-9.2%	-2.4	-8.4%	-3.9
CSc1nnc(C(C)(C)C)c(=O)n1/N=C/c1ccccc1	-0.8%	23.5%	2.2	?	1.9
CCCCCCCCn1ccc(=N)cc1	-2.0%	?	-12.6	0.37µM*	1.3
N#Cc1cnn2cc(-c3ncc(C(F)(F)F)cc3Cl)cnc12	-3.0%	?	24.4	?	28.7*
COc1ccc(C(=O)CCC(=O)Nc2cccc(Cl)c2)cc1	0.8%	?	-10.9	7.9%	1.3
CC(=O)C1=C(C)Nc2ncnn2C1c1ccccc1OCc1ccccc1 (centres undefined)	5.8%	27.6%	-11.2	8.28µM*	-2.4
COc1cccc(Nc2nc3ccccc3n3nnnc23)c1	2.3%	/	32.1	/	24.7
CS(=O)(=O)N(CC(=O)Nc1ccc(S(=O)(=O)N2CCCC2)cc1)c1ccccc1	-1.0%	?	-10.1	-2.3%	-0.7
O=C(COC(=O)C1CC(=O)N(Cc2ccccc2)C1)c1ccc(F)cc1 (centres undefined)	13.4%	16.5%	21.7	0.0%	-3.0
Cc1ccc(N2C(=O)C3C4C=CC(CC4)C3C2=O)c([N+](=O)[O-])c1 (centres undefined)	1.9%	-1.6%	-10.1	30.6%[0.00184 µM]	-2.5
CNc1ccc(C2(O)C(=O)c3ccccc3C2=O)cc1	-1.9%	11.3%	-1.7	0.1%	-1.4
COc1ccc(NC(=O)C(NC(=O)c2ccc(=O)[nH]c2)c2ccc(C)cc2)cc1 (centres undefined)	-2.7%	7.4%	30.5	?	-3.6
CC1CCCN(C(=O)c2ccc(NS(=O)(=O)c3cccc([N+](=O)[O-])c3)cc2)C1 (centres undefined)	/	7.6%	/	?	/
CCOCCCNCc1ccc(OCc2ccccc2C)c(OC)c1	2.6%	40.1%	-2.1	-23.7%	-3.0
C/C(=N\OC(=O)c1ccc(F)cc1)c1ccc(F)c(F)c1	-14.2%	30.7%	15.2	26.5%	10.6
Cc1ccc(NC(=O)CCN2C(=O)NC(C)(C)C2=O)cc1F	/	16.2%	/	-21.6%	/
Cc1ccc(C(=O)NCc2ccccn2)cc1NC1=NC2CS(=O)(=O)CC2S1 (centres undefined)	-4.0%	49.4%	1.0	50.4%	-1.6
O=C(COC(=O)c1ccc(F)c(S(=O)(=O)N2CCOCC2)c1)Nc1ccc2[nH]c(=O)[nH]c2c1	/	-36.4%	/	-7.3%	/
COC(=O)/C(=C(O)\C=C\c1ccccc1[N+](=O)[O-])c1nc2ccccc2[nH]1	15.8%	-9.7%	12.6	0.0%	-2.4
Brc1ccc(-c2nnc3ccc(Nc4ccccc4)nn23)cc1	0.3%	?	21.0	14.7%	0.5
Cc1[nH]c(C)c(S(=O)(=O)N(Cc2ccccc2)C(C)(C)C)c1C(=O)N1CCCC1	-3.9%	?	14.6	-12.6%	-4.6
O=C(Nc1ccc2c(c1)OCO2)c1cc(-c2cccc(O)c2)on1	-5.5%	50.7%	111.1*	59.6%	48.3*
CCOC(=O)c1sc2ncn(/N=C/N(C)C)c(=O)c2c1C	-3.2%	/	-3.6	51.0%	1.5
SMILES	LmPK inhibitor	Pf growth 96h	Shiga toxin inh	Pf growth 48h	Cycloheximide cs
CN(C)S(=O)(=O)c1ccc(C(=O)NN2C(=O)NC3(CCCCC3)C2=O)cc1	/	21.6%	/	?	/
O=C(COc1ccc(Br)cc1Cl)NC(=S)Nc1ccccn1	2.9%	-4.4%	114.9*	291.5%	76.3*
CCOC(=O)Cn1cnc(-c2ccc([N+](=O)[O-])cc2)c1	-2.8%	4.8%	74.9*	?	43.2*
COc1ccc(CCN=C(N)NS(=O)(=O)c2ccc(F)cc2)cc1	-1.7%	27.5%	24.4	0.6%	-2.2
Nc1nnnn1/N=C/c1cccc(O)c1	-2.4%	17.9%	7.3	27.0%	5.9
Cc1ccccc1C(=O)N=c1sccn1C	3.4%	60.2%	46.0	/	12.8*
Cc1cc(N)n(-c2ccccn2)n1	-11.5%	38.7%	72.0*	53.0%	17.4*
CC1c2ccsc2CCN1C(=O)NC(=O)c1ccc(Cl)cc1 (centres undefined)	2.3%	?	15.9	-5.3%	0.9
O=C(COC(=O)CNC(=O)c1ccc(Br)o1)Nc1ccccc1OC(F)F	2.1%	28.3%	4.0	-10.1%	6.8
COC(=O)[C@@]1(Cc2ccc(F)cc2)[C@H]2c3cc(C(=O)N(C)C)n(Cc4ccc(OC(F)(F)F)cc4)c3C[C@H]2CN1C(=O)c1ccccc1	0.4%	2.33µM*	-7.7	1.85µM*	-1.5
COc1ccc(NC(=O)CSc2nc(C)cc(C)n2)c([N+](=O)[O-])c1	0.9%	2.3%	-6.0	-14.4%	-2.0
COc1ccc(/C=C/c2ccc3ccccc3[n+]2C)cc1OC	1.6%	10.1%	71.0*	1.17µM*	43.5*
C/C(=N\NC(=O)C1CCCC1)c1ccc(Cl)cc1	1.0%	18.6%	52.4*	35.1%	40.7*
CCC1=C(OC(=O)N(CC)CC)N2C(=O)OC(=NCC(=O)OC)[C@]2(Cc2ccccc2)[C@H]2C1=CC[C@H]1C(=O)N(c3ccccc3)C(=O)[C@H]12	14.2%	9.28µM*	-3.9	6.57µM*	-4.1
O=C(CCN1C(=O)c2ccccc2C1=O)Nc1ccc2c(c1)OCCO2	-6.7%	/	+	19.5%	18.1*
O=C(Nc1cccc(F)c1)c1c(O)c2ccccc2[nH]c1=O	8.3%	?	/	60.4%	22.7*
C=CCNc1nc(-c2ccc(OC)cc2OC)cs1	0.0%	?	69.2*	-30.3%	38.0*
COc1ccc(-c2coc3cc(O)ccc3c2=O)cc1OC	-2.9%	?	33.9	116.9%	33.8*
CCOC(=O)c1cccc(NC(=O)CCS(=O)(=O)c2cccs2)c1	4.9%	?	9.8	-19.6%	-4.8
O=C(CC1OC(=O)c2ccccc21)Nc1cccc(S(=O)(=O)N2CCCCCC2)c1 (centres undefined)	0.3%	-15.7%	-7.6	?	-0.2
NC(=S)NNc1ccnc2cc(Cl)ccc12	8.3%	?	-10.4	2.94µM*	-1.0
CCOC(=O)c1ccc(NC(=O)CN2C(=O)CSC(C)C2=O)cc1 (centres undefined)	-1.1%	48.6%	16.6	-0.5%	12.9*
O=C(NC1CCN(Cc2ccccc2)CC1)c1ccc(Cn2c(=S)[nH]c3ccc(N4CCOCC4)cc3c2=O)cc1	0.5%	33.0%	54.8*	?	32.3*
CC1CN(Cc2c(O)ccc3c(=O)c(-c4ccccc4Cl)coc23)CC(C)O1 (centres undefined)	-0.4%	?	6.0	/	-4.5
N/C(=N\OC(=O)c1ccc(F)cc1)c1ccc(Br)cc1	-1.8%	?	70.1*	-62.3%	33.0*
NC(=O)NNC1=Nc2cccc3cccc1c23	2.8%	33.0%	56.3	11.6%	11.2
Nc1ccc(C(=O)Nc2nccs2)cc1	-20.3%	6.7%	125.3*	338.2%	33.2*
O=C(O)C1C2C=CC(C2)C1C(=O)NCCCN1CCOCC1 (centres undefined)	0.8%	11.7µM*	-18.8	5.5%	16.0
Cc1ccc(C)c(C(=O)CCC(=O)OCn2nnc3ccccc3c2=O)c1	/	11.2%	/	4.9%	/
